Assay results as given in PubChem BioAssay AID624481 (The Scripps Research Institute Molecular Screening Center, 2012).
Activity calls are given as the source filed them. No stated cut-off is given here; in the data, active means inhibition above about 50%; inactive means the rest.

molecular target: Prolyl endopeptidase-like (Mus musculus) (UniProt Q8C167); assay: mouse PREPL enzyme inhibition by screening hits – biochemical, gel-based competitive ABPP, fluorescence, HTS hits, PREPL inhibitor project (AID 624481); details: purified mouse PREPL, at 20 µM, stronger effect = higher value
Sequence (Q8C167 whole entry, looked up): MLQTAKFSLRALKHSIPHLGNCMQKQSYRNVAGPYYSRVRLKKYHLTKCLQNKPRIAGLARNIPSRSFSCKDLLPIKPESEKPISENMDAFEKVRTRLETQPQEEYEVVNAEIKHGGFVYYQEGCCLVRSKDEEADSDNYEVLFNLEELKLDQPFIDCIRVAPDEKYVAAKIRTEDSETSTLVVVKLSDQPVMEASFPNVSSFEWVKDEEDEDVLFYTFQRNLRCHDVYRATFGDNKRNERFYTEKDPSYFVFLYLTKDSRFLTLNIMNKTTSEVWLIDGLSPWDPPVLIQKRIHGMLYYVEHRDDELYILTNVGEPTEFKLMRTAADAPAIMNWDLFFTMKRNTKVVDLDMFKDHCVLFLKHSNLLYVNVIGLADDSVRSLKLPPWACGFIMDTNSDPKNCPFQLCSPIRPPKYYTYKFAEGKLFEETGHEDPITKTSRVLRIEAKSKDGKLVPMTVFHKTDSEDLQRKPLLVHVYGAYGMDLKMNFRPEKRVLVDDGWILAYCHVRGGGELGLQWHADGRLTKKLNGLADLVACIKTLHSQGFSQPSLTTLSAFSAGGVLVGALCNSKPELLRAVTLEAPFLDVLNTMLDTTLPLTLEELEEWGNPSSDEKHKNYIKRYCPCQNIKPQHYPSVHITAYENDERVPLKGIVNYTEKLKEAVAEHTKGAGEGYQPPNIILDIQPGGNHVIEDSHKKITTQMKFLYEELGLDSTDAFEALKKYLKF

inhibition, inactive:
CNC(=S)N1N=C(c2ccc(OC)cc2)CC1c1ccc(N(C)C)cc1 (stereo not given) -55%
Cc1sc2ncnc(NN=Cc3ccccc3O)c2c1C -89%
COc1ccc(C(=O)c2coc3ccc(O)c(CN4CCOCC4)c23)cc1 -78%
c1ccc2c(NCCc3c[nH]c4ccccc34)c3ccccc3nc2c1 -49%
CCC[C@@H](CN1CCC[C@H]1CN1C(N)=NC[C@H]1C(C)C)N1C[C@@H]([C@H](C)CC)N(CCCC2CCCC2)C1=N -68%
Nc1c(C(=O)c2cccs2)sc2nsc(SCCN3CCCCC3)c12 -18%
CN(C)S(=O)(=O)c1cccc(-c2csc(=Nc3ccccc3)n2CCCN2CCOCC2)c1 -41%
COc1ccc(N2CCN(c3ccc4nnc(CCC(=O)Nc5ccc(C)cc5)n4n3)CC2)cc1 -20%
COc1ccc(OCC(=O)NNc2c3ccccc3nc3ccccc23)cc1 -2%
CN(C)c1ccc(C(CNC(=O)c2ccc(-c3ccccc3)cc2)N2CCOCC2)cc1 (stereo not given) -7%
CN1Cc2c(N3CCOCC3)nc3sc(C(=O)c4ccccc4)c(N)c3c2CC1(C)C -32%
COc1cccc(C2CC(c3ccc(C)cc3)Nc3nc(N)nn32)c1 (stereo not given) -27%
CCCCCNc1nc(N2CCCC2)c2c(c1C#N)CCN(C)C2 -89%
Cc1ccc(-c2csc(=Nc3cccnc3)n2CCCN2CCCC2=O)cc1C -149%
COc1ccc(NCc2nc3ccccc3n2CCOc2ccc(C)cc2)cc1 -75%
